# A selection: hits, their analogues and other compounds. The true share with any hit is near 5.3%.
# IMPase cell inh: cell-permeable inhibitors of inositol monophosphatase (IMPase). P97697. CHO-M1 cells, IP1 accumulation, HTRF TR-FRET ratio. inhibition (IP1 accumulation), % at 46.1 µM. 120,000 tested, under 10 active; active = well fitted curve in the direction sought with a large enough effect in the signal ratio, not every such curve was filed as active; inconclusive = small, poorly fitted or top-dose-only effect, or a change in a side signal; inactive = no such curve, though single readings can be large or run the other way; the % refers to the signal ratio;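 note: cells stimulated with carbachol in lithium chloride buffer; plate controls were DMSO basal wells for no effect and reference inhibitor wells for full effect; higher means more IMPase inhibition seen as more IP1 and lower FRET ratio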
#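 Elevated IP1 in lysates lowers TR-FRET signal (665/620 ratio and 620 channel reported). Cells were CHO-M1, given carbachol (50 uM as added) plus 50mM LiCl, pH 7.4, 30 min, 37C; compounds titrated up to 46 uM; AC50 by Hill equation.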
# 15-hLO-2 inh: blocks human 15-lipoxygenase 2 activity. AID 881. purified 15hLO-2, xylenol orange hydroperoxide absorbance. actives 0.56% (n = 110,000). Potency, µM (doses to about 57.1 µM), inactives show at the top dose activity change, negative = inhibition, usual class: inhibitors; note: potency is the fitted concentration of half-maximal effect; nearly all actives have a fitted effect of over 60% in size
# Target sequence (O15296 whole entry, looked up): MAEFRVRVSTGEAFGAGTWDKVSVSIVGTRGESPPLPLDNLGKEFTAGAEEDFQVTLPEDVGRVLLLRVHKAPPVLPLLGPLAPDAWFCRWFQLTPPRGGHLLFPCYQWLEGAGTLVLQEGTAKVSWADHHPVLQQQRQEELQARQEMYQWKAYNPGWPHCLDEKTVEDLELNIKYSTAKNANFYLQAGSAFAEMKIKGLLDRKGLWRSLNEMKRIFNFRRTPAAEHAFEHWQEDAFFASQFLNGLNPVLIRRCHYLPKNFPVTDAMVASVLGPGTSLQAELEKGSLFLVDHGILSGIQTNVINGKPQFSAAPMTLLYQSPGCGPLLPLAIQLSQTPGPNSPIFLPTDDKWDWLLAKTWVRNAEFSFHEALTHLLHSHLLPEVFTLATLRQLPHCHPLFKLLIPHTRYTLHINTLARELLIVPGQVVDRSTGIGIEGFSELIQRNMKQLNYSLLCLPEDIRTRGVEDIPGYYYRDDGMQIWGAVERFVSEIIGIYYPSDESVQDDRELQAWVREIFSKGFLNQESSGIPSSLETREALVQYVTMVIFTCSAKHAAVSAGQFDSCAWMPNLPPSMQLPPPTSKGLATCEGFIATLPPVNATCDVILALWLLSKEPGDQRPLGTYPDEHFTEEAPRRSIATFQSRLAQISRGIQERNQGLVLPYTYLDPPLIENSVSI
#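 Purified human 15hLO-2 (50 nM) preincubated 15 min with compound, then 45 uM arachidonic acid for 90 min at RT in 25 mM Hepes pH 7.5, 0.01% Triton X-100. Hydroperoxide detected by Fe-xylenol orange; 573/405 nm absorbance ratio.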
# HPGD inh: inhibitors of human 15-hydroxyprostaglandin dehydrogenase (HPGD) | P15428 | actives 4.3% (n = 150,000) | AID 894 | purified HPGD, NADH fluorescence kinetic, PGE2 substrate | Potency, µM, inactives show top-dose activity change, negative = inhibition, most hits filed as inhibitors; active = well fitted inhibition curve with a large enough effect, not every such curve was filed as active; inconclusive = small, poorly fitted or top-dose-only effect, or another doubt; inactive = no such curve, though single readings can be large or run the other way; note: potency is the fitted concentration of half-maximal effect
#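 20 nM HPGD preincubated 15 min at room temperature with compound in 50 mM Tris-HCl pH 8, 0.01% Tween 20. Started with 1 mM NAD+ and 30 uM prostaglandin E2; NADH fluorescence (360/450 nm) read 5 times over 30-s intervals, last minus first.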
# 12-hLO inh: blocks human 12-lipoxygenase activity; P18054; purified 12-hLO, xylenol orange hydroperoxide absorbance; Potency, µM (titrated, usually from 57.1 µM), for inactives: at the highest dose activity change, negative = inhibition, most hits filed as inhibitors; actives 0.12% (n = 150,000); AID 1452; note: potency is the fitted concentration of half-maximal effect; nearly all actives have a fitted effect of over 55% in size
#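 Hydroperoxide output read as Fe(III)-xylenol orange absorbance, 573-to-405 nm ratio, after 30 min reaction with 40 uM arachidonic acid. Enzyme: 150 nM purified human 12hLO, 15 min compound preincubation; 25 mM Hepes pH 7.0, room temperature.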
# PNC assembly inh: perinucleolar compartment assembly inhibition; PC3M PTB-GFP, PNC prevalence imaging, 16 h; hits give low values; actives 3.1% (n = 140,000); activity change (PNC), negative = inhibition, % at 10 µM; AID 2417;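 active = readout at or below -70, meaning at least 70% loss of cells showing the perinucleolar compartment, a nuclear body marking cancer cells; inconclusive = readout between -30 and a set limit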;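 note: plate controls were DMSO wells for no effect and camptothecin positive control wells for full effect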
#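 PC3M cells stably expressing PTB-GFP, 750–1000 cells/well, treated 16 h at 37 °C with compound (23 nl of library stock), in duplicate. After paraformaldehyde fixation and Hoechst stain, imaged at 20x; PNC prevalence scored by image analysis.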
# IMPase Li cell: IMPase inhibition in cells with lithium potentiation; CHO-M1 cells, IP1 TR-FRET (IP-One), carbachol + lithium; Potency, µM (highest dose often 59.4 µM), for inactives: at the top dose activity, negative = IMPase inhibition, most hits filed as inhibitors; actives 0.35% (n = 210,000); AID 1457;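 note: IP1 builds up when IMPase is blocked and the TR-FRET signal falls; potency is the fitted concentration of half-maximal effect; plate controls were basal vehicle for no effect and high inhibitor control for full effect; nearly all actives have a fitted effect of over 50% in size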
#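 CHO cells stably expressing M1 receptor (2000/well, cultured 16–30 h) treated 30 min at 37C with compound plus low lithium. Cytosolic IP1 by TR-FRET (665/620 ratio and 620 channel) after 10 min lysis; AC50 by Hill fit.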
# Numbers without * were called inactive; u = inconclusive; x = no result given; [ ] = dose if it differs, or a comment. Unless noted, calls come from the whole dose curve; as a rule, active = well fitted curve in the direction sought with a large enough effect; inconclusive = small, poorly fitted or top-dose-only effect, or another doubt; inactive = no such curve, though single readings can be large; an effect the other way counts as inactive or inconclusive. Unless noted, % is set by controls: 0 for no effect and ±100 for the full control effect.
SMILES,IMPase cell inh,15-hLO-2 inh,HPGD inh,12-hLO inh,PNC assembly inh,IMPase Li cell
CCS(=O)(=O)Nc1ccc(Cc2ccc(NS(=O)(=O)CC)cc2)cc1,11,1%,5.6µM*,3%,u,10%[38.3 µM]
N#C/C(=C/c1ccc(N2CCCCC2)cc1)c1cccc(F)c1,13,x,-8%,2%,-16,3%
COCC(=O)Nc1ccc(-c2cn3cccnc3n2)cc1,-25,3%,u,-3%,14,11µM*
Cc1cc(C(F)(F)F)n(-c2nc(C(=O)N/N=C/c3ccc(F)cc3)cs2)n1,3,x,28µM*,5%,-106*,7%[38.3 µM]
CSC(=[SH+])N=N/C(=C1/C=CC=CN1)c1ccccn1.[Cu][Br],x,x,u,x,x,6%
CC12CC3CC(C)(C1)CC(C(=O)NC(=S)N1CCCCC1)(C3)C2,0,u,-6%,16µM*,22,-4%[38.3 µM]
Cc1cc(SCC(=O)NCCC2=CCCCC2)nc2ccccc12,x,x,25µM*,-7%,4,18%
Cn1cccc1CC(=O)NNC(=S)Nc1ccc(Cl)cc1Cl,1,x,11µM*,-7%,49,0%
c1nc(N2CCCCC2)c2[nH]cnc2n1,-4,x,-11%,2%,-119*,-2%
O=C(CC1C(=O)NCCN1Cc1ccccc1C(F)(F)F)NCCc1ccccn1 (stereo not drawn),x,x,x,x,x,8%
Cc1ccc(C(=O)Oc2ccccc2N2C(=O)C3CCCCC3C2=O)cc1 (stereo not drawn),-3,15%,-1%,-7%,-4,-23%[38.3 µM]
O=C(CSc1oc(-c2ccc(F)cc2)nc1S(=O)(=O)c1ccc(F)cc1)NCC1CCCO1 (stereo not drawn),6,x,-19%,5%,246,-7%
COC(=O)CNC(=O)[C@@]1(C)C=C[C@@H](Cc2ccccc2)N1C(C)=O,x,15%,10µM*,-3%,x,3%
CCCn1c(NC(=O)c2ccc(F)cc2)nc2ccccc21,x,x,x,x,x,5%
CCC/C(=N/NC(=O)c1ccc2c(c1)OCO2)c1cccs1,x,x,16µM*,-4%,-22,22%
Cc1c(Cc2ccccc2)sc(/N=C/c2ccc3ccccc3c2)c1C(N)=O,2,x,u,0%,-103*,-3%
CCNc1nc(N)nc(Oc2ccc(OCCOc3ccccc3)nn2)n1,u,-6%,25µM*,2%,12,8%[38.3 µM]
C[C@H](N)c1nnc(SCc2ccc(Cl)cc2Cl)o1,9,24%,-7%,-3%,-13,-16%[38.3 µM]
CCn1c(C(=O)NCc2ccccn2)cc2sccc21,8,-1%,18µM*,2%,0,0%
CCOC(=O)c1c(-c2ccccc2)csc1NC(=O)CSc1ccccc1,x,x,-17%,1%,-10,7%
NC(=O)c1sc2nc3c(c(-c4ccco4)c2c1N)CCC3,-6,7%[2.29 µM],-23%,-8%,u,-5%[38.3 µM]
Cc1ccc(-c2nnn(CC(=O)N(c3ccc4c(c3)OCCO4)C(C(=O)NCC3CCCO3)c3ccc(F)cc3)n2)o1 (stereo not drawn),x,x,x,x,x,0%
CC1CC(C)CN(C(=O)c2cc3c(s2)CCC3)C1 (stereo not drawn),-4,-2%,13µM*,-4%,-7,28%[38.3 µM]
Fc1ccc(N2Cc3ccsc3C=N2)cc1,x,x,x,x,x,-3%
CN(Cc1ccccc1NS(=O)(=O)c1ccc2ccccc2c1)C1CCCCC1,x,x,x,x,x,18%
SMILES,IMPase cell inh,15-hLO-2 inh,HPGD inh,12-hLO inh,PNC assembly inh,IMPase Li cell
COC(=O)c1ccc(N=NNc2ccccc2)cc1,x,x,25µM*,-7%,-21,7%
COc1ccc(OC)c(S(=O)(=O)Nc2ccc(C(C)=O)cc2)c1,3,4%,x,-8%,-7,x
CC(C)NC(=O)c1onc(CSc2ccc(C(C)C)cc2)c1C(=O)O,-1,-11%,22µM*,1%,54,-3%[38.3 µM]
CC(=O)N1CCC(N(CCN2CCOCC2)C(=S)Nc2c(C)cccc2C)CC1,x,x,-12%,-1%,10,0%
COc1cc(C)c(C(C)C)cc1S(=O)(=O)NCCCn1ccnc1,-5,u,2%,0%,5,-4%[38.3 µM]
OC(c1ccc(OCc2ccccc2)cc1)c1nnc(-c2ccccc2)o1 (stereo not drawn),6,-11%,20µM*,2%,-23,24%[38.3 µM]
O=C(Nc1ccc(-n2cnnn2)cc1)C1CCC1,5,2%,-13%,6%,-25,4%[38.3 µM]
CCOc1ccccc1NC(=S)Nc1ncccc1C,3,x,x,20µM*,14,x
COc1ccc(Oc2ccc(/C=C/C(=O)c3ccc(O)cc3)cc2[N+](=O)[O-])cc1,x,x,-23%,3%,-113*,16%
Cc1oc(-c2ccc3c(c2)OCCO3)cc1C(=O)NC(CCC(=O)O)C(=O)O (stereo not drawn),-6,23%,14µM*,-5%,-19,-4%[38.3 µM]
O=C(O)/C=C/C(=O)NCCc1ccccc1,x,x,x,x,x,1%
CCOc1ccc(-n2c(=O)c3sccc3n(CC(=O)Nc3cccc(OC)c3)c2=O)cc1,x,x,x,x,x,-2%
Cn1c(CCN2CCCCC2)nc2cc(NS(=O)(=O)c3ccc(Cl)cc3)ccc21,10,51%,-8%,u,-93*,28%[38.3 µM]
CCOC(=O)c1c(N)sn(-c2ccccc2C)c1=S,1,-28%,11µM*,0%,-21,-1%[38.3 µM]
CN(C(=O)COC(=O)CNC(=O)c1ccc(Cl)cc1Cl)c1ccccc1,x,x,x,x,x,8%
Cc1ccc(Nc2nc(CSc3nnc(-c4ccccc4)n3C)cs2)cc1,x,x,-22%,-4%,u,15%
C#CCONC(=O)c1cc(OCC(F)(F)F)ccc1OCC(F)(F)F,5,x,-7%,-2%,81,-4%[38.3 µM]
CC(=O)Nc1cccc2c1C(=O)N(c1ccccc1C)C2=O,x,x,x,x,x,5%
CN1CCC(NC(=S)Nc2cccc([N+](=O)[O-])c2)CC1,x,x,x,x,x,4%
O=C(N=C1SCC(=O)N1c1ccccc1Cl)c1ccccc1,x,x,x,x,x,-2%
COc1ccc(NS(=O)(=O)c2ccc(N3CCCC3)c(NC(=S)Nc3ccc(SC(F)F)cc3)c2)cc1,x,x,3.5µM*,u,23,3%
COCc1cc(C)nc2sc(C(=O)Nc3ccc(OC(F)(F)F)cc3)c(N)c12,-2,x,x,x,x,x
Cc1cccc(C(=O)Nc2cccc(-c3ccc4nncn4n3)c2)c1,x,x,x,x,x,11%
Cc1csc(NC(=O)c2cc3c(s2)CCCCC3)n1,1,9%,25µM*,-4%,u,35%[38.3 µM]

# Bioassay records as filed in PubChem BioAssay.
